The values below come from PubChem BioAssay AID431 (Sanford-Burnham Center for Chemical Genomics, 2006).

The campaign covered roughly 63,000 compounds. About 1,100 (1.7%) were called active. Only a selection was taken, and actives are over-represented in it overall. Results with a measured potency or affinity are listed apart. Values without a mark were called inactive.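 How the source made its calls: active means compounds whose percent cytotoxicity in the single-dose primary screen, scaled between solvent and toxic-drug controls, exceeds 50; inactive means the rest.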

A short description of this assay: cytotoxicity in KRAS-transformed pancreatic duct cells, primary screen, cell-based, fluorescence, HTS (AID 431).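 Further: 0% = DMSO solvent wells and 100% = doxorubicin-treated wells.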 The note with it: HPDE-C7K KRASV12 cells, Alamar Blue viability, 48 h; at 10 µM; active compounds read high. On the technique in general: Alamar Blue is a resazurin reagent that responds to reducing activity.
Take `CC(CC1C(C#N)=C(N)OC2=C1C(=O)CCC2)c1ccccc1` (centres undefined): the cytotoxicity is -2.7%. As to `COc1ccc(N(CC(=O)Nc2cc(Cl)ccc2OC)S(=O)(=O)c2c(C)noc2C)cc1`, the cytotoxicity is 77.1% (active).

In the case of `COc1cccc(NC(=O)NC2CCN(Cc3nnnn3Cc3ccc(F)cc3)CC2)c1`, the cytotoxicity is -3.4%.

For `COc1ccc(S(=O)(=O)Nc2cccc(Cl)c2)cc1OC`, the cytotoxicity is 9.4%.

`N#CC1=C(N)C(C#N)(C#N)C2(C(=O)Nc3ccccc32)C2CCCC=C12` (centres undefined): the cytotoxicity was -18.9%. The value for `CCn1ncc(C2=NOC(C(=O)NCc3ccc(OC)cc3)C2)c1C` (centres undefined) was 23.7%. In the case of `O=C(C1CCN(S(=O)(=O)Cc2ccccc2)CC1)N1CCN(c2ncccn2)CC1`, the cytotoxicity was 11.4%. Regarding `Cc1cc(C)c(S(=O)(=O)Nc2ccc(O)cc2)cc1C`, the cytotoxicity was 13%. On to `Cc1ccc2nc(Nc3nc(C)cc(C(F)(F)F)n3)nc(C)c2c1`, for which the cytotoxicity is -18.7%. As for `COc1ccc(-c2cc(C(=O)NCC(C)C)no2)cc1`, the cytotoxicity was -0.6%.

For `CCOC(=O)C1=C(C)N=C2SC(CC)C(=O)N2C1c1cccc(F)c1` (centres undefined), the cytotoxicity is -16.9%. The value for `COc1ccc(C2CC(=O)c3cnc(N4CCN(Cc5ccccc5)CC4)nc3C2)cc1` (centres undefined) was 4.1%; that for `NC1=NC2(CCCCC2)n2c(nc3ccccc32)N1` was 19%. For `COc1cc(-c2nnc(COc3ccc4cc(Br)ccc4c3)o2)cc(OC)c1OC`, the cytotoxicity is 75.7% (active).

As for `CCOC(=O)C1CCCN(S(=O)(=O)Cc2ccccc2)C1` (centres undefined), the cytotoxicity is -14.4%.

`Nc1c(C(=O)NC2CCCCC2)c2nc3ccccc3nc2n1/N=C/c1ccco1`: the cytotoxicity was 4.7%. For `O=C(c1cccs1)n1cc(C(=S)N2CCOCC2)c2ccccc21`, the cytotoxicity is 10%. As to `Cc1ccc(Nc2nc(CSc3nnnn3-c3ccccc3)cc(=O)[nH]2)cc1`, the cytotoxicity was 23.4%. Turning to `Cn1c(N2CCN(c3ccccn3)CC2)nc2c1c(=O)n(Cc1ccc(Cl)cc1)c(=O)n2C`, the cytotoxicity is 70% (active). Regarding `Cc1cc2n(n1)C(c1ccccc1Cl)Nc1ccccc1-2` (centres undefined), the cytotoxicity is 18.6%. Take `COc1ccc(CCNC(=O)CCS(=O)(=O)c2cccc3nsnc23)cc1OC`: the cytotoxicity is -2.7%. In the case of `Cc1nc2ccc(N)cc2s1`, the cytotoxicity was -7.6%. As to `Cc1nc2ccccc2c(=O)n1/N=C/c1ccc(O)cc1`, the cytotoxicity is 24.4%. As for `Cc1cc(C2N=C(N)Nc3nc4ccccc4n32)c(C)n1-c1ccccc1Cl` (centres undefined), the cytotoxicity was 5.7%. Then `CCOC(=O)c1c(CNCCN(CC)CC)n(C)c2cc(Br)c(OC)cc12`, with 71.2% (active); and `CCCSc1nnc(NC(=O)c2sc3nc(-c4cccs4)ccc3c2N)s1`, with 22.7%; and `COc1ccc(CCNC(=O)C2CCN(C(=O)N(C)C)CC2)cc1OC`, with -12.4%.

For the compound `COc1ccc(CNC(=O)c2cc(-c3ccco3)on2)cc1`, the cytotoxicity was -5.9%.

For the compound `COc1ccc(C2/C(=C(/O)c3ccc(C)cc3)C(=O)C(=O)N2C)cc1` (centres undefined), the cytotoxicity is -6.1%. Then `COc1ccc(NS(=O)(=O)c2ccc(Oc3ncccn3)cc2)cc1`, with 18.2%. For the compound `Cc1ccc(NC(=O)CCNS(=O)(=O)c2ccc3c(c2)oc(=O)n3C)cc1`, the cytotoxicity was -10.2%. Consider `CS(=O)(=O)N1CCc2cc(-c3csc(NC(=O)Cc4cccs4)n3)ccc21`, for which the cytotoxicity was 2.8%.

In the case of `CCOc1ccc(C(=O)N2CCN(c3ccccc3)CC2)cc1OCC`, the cytotoxicity was -18%. For `COc1ccc(S(=O)(=O)Cc2ccc(C(=O)N3CCN(C(=O)c4ccco4)CC3)o2)cc1`, the cytotoxicity was 1.6%. In the case of `Cc1ccc(-c2nc3ccccc3o2)cc1NC(=O)c1ccc2c(c1)OCO2`, the cytotoxicity was -8.2%. Consider `COC(=O)c1ccc(S(=O)(=O)N2C3CCC2CC(NC(=O)NC2CCCCC2)C3)cc1` (centres undefined), for which the cytotoxicity is -5.3%. Then `COc1ccc(Cl)c(S(=O)(=O)N2CCCC2)c1`, with -3.5%; and `COc1ccc(C(=O)CSc2nnc(-c3ccccc3)o2)cc1`, with -6.4%. The value for `COc1ccc(-c2n[nH]c(C)c2-c2ccc(Cl)cc2)c(O)c1OC` was -14.6%; that for `O=C(O)c1ccc(Cl)c(S(=O)(=O)NCc2ccco2)c1` was -11.1%. With `CCOc1ccc(N2C(=O)c3ccc(C(=O)OCc4c(C)noc4C)cc3C2=O)cc1`, the cytotoxicity is -4.2%.

Consider `N#Cc1ccc(NC(=O)c2cc3cc4c5c(c3oc2=N)CCCN5CCC4)cc1`, for which the cytotoxicity was 12.7%. With `COc1ccc(C(C(=O)NC(C)(C)C)N(Cc2ccco2)C(=O)CCC(=O)Nc2cc(C)on2)cc1` (centres undefined), the cytotoxicity is -10%. `NC1=NC2(CCN(Cc3ccccc3)CC2)n2c(nc3ccccc32)N1`: the cytotoxicity is 1%. `CC(=O)Oc1ccc(N(C(C)=O)S(=O)(=O)c2cccs2)cc1`: the cytotoxicity was 8.2%. As to `O=C(CCC1CCCC1)Nc1ccon1`, the cytotoxicity is -5.5%. On to `COc1ccccc1NC(=O)C1=C(C)Nc2nnnn2C1c1ccncc1` (centres undefined), for which the cytotoxicity was -9.7%.

As to `CC1=C(C(=O)N2CCOCC2)C(c2ccsc2)C2=C(CCCC2=O)N1` (centres undefined), the cytotoxicity is 4.5%. As to `COc1ccc(C2CC(=O)c3c([nH]c(C(=O)OC(C)C)c3C)C2)cc1OC` (centres undefined), the cytotoxicity is -16.2%. In the case of `Cc1cc(C(=O)OCC(=O)NC(=O)NC(C)(C)C)c(C)o1`, the cytotoxicity was -3.4%. Then `COc1ccccc1-c1nnc(NC(=O)c2ccc(S(=O)(=O)N(C)C)cc2)o1`, with -3.2%; and `COc1ccc(C2CC(=O)N3C(=C2C#N)SCC3(O)c2ccccc2)cc1` (centres undefined), with 12.5%; and `COc1ccc(S(=O)(=O)NC2CCCC2)cc1Br`, with 8.9%. As for `CCc1nnc(NC(=O)CSc2nc3c(cc2C#N)CCC3)s1`, the cytotoxicity was 33.4%. The value for `Cc1cccc(-n2ncc3c(NC4CCCCC4)ncnc32)c1` was 11.8%; that for `COC(=O)COc1ccc(S(=O)(=O)Nc2cc(OC)ccc2OC)cc1` was 0%; that for `CC(C)OCCCNC(=O)c1ccc(NC(=O)C2CCCO2)cc1` (centres undefined) was -5.7%.

With `CN1C(=O)c2ccccc2N(C)C1c1ccc2c(c1)OCO2` (centres undefined), the cytotoxicity was 6.7%. The value for `C=CCOc1ccccc1/C=N/O` was -4.8%; that for `COc1ccc(CCNC(=O)c2cnccn2)cc1` was -0.7%. Turning to `COc1cc2c(cc1NC(=O)CCCN1C(=O)CCC1=O)oc1ccccc12`, the cytotoxicity was 15.2%. On to `Cc1cc(C)n2cc(CSc3nnnn3-c3ccccc3C)nc2n1`, for which the cytotoxicity was -17.4%. As for `CC[C@@H](C)[C@H](NC(=O)C1CCN(C(=O)[C@@H](NS(=O)(=O)c2ccc(C)cc2)C(C)C)CC1)C(=O)O`, the cytotoxicity is -19.2%. As for `CCOC(=O)N1CCN(S(=O)(=O)c2cc(Cl)ccc2Cl)CC1`, the cytotoxicity was -7.3%. The value for `COc1cc2c(cc1OC)C1Cc3ccc(OC)c(OC)c3CN1CC2` (centres undefined) was -5%; that for `CCOC(=O)c1csc(NC(=O)c2ccccc2)n1` was -0.2%; that for `Cc1cc(C)c(C#N)c(N2CCCC(C(N)=O)C2)n1` (centres undefined) was -4.9%. On to `COc1cccc(C2/C(=C(\O)c3ccc(OC)c(OC)c3)C(=O)C(=O)N2c2cc(C)on2)c1` (centres undefined), for which the cytotoxicity is 19.3%. Consider `CCOc1ccc(CN2C(=O)CCC2(C)C(=O)NCc2cccnc2)cc1` (centres undefined), for which the cytotoxicity is 6.9%. Turning to `O=C(NCCCN1CCN(c2ccccc2F)CC1)Nc1ccc(F)cc1`, the cytotoxicity is -10.3%. Then `O=c1c2c3nc4ccccc4nc3n(-c3cccc(F)c3)c2ncn1Cc1ccc2c(c1)OCO2`, with 7.3%; and `COc1cc(C(=O)N2CCN(c3ccc(C)cc3C)CC2)cc(OC)c1OC`, with 28.6%; and `COC(=O)c1c(NC(=O)CSc2nc3c(c(=O)n(C)c(=O)n3C)n2C(C)C)sc(C)c1C`, with -14%. As to `CCCCc1ccc(NC(=O)CSC2=C(C#N)C(c3ccco3)C3=C(CCCC3=O)N2)cc1` (centres undefined), the cytotoxicity is 79.6% (active).

`CCOC(=O)Cc1csc(NC(=O)CSc2nnc(-c3ccc(C)cc3)o2)n1`: the cytotoxicity was -11.9%.

On to `CCN(CC)c1ccc(NC(=O)c2c(OC)cccc2OC)c(C)c1`, for which the cytotoxicity was -0.6%. On to `Clc1ccc(Cn2ncc3c(NCc4ccco4)ncnc32)c(Cl)c1`, for which the cytotoxicity was 60.9% (active). The value for `FC(F)(F)c1cccc(N2CCN(Cc3cccnc3)CC2)c1` was 21.8%. Consider `O=C(COc1ccc2ccccc2c1Br)N1CCOCC1`, for which the cytotoxicity is -30.2%. `Cc1nc(N)c(C#N)c(-c2ccccc2)c1C`: the cytotoxicity is 18.7%. Take `C(=C\CSc1nnnn1-c1ccccc1)/CSc1nnnn1-c1ccccc1`: the cytotoxicity is -12.8%.

With `COCc1nc2ccccc2n1CCOc1ccccc1OC`, the cytotoxicity is -0.4%. For `CCSc1nnc(NC(=O)CSc2nnc(Cc3cccn3C)n2-c2ccc(F)cc2)s1`, the cytotoxicity was 49.5%.

Consider `Cc1cccc(-n2nnc(C(=O)Nc3ccc(F)cc3)c2N)c1`, for which the cytotoxicity is 4.2%.

`Cc1occc1-c1nc(-c2ccncc2)no1`: the cytotoxicity is -13.6%. For the compound `C/C=C/c1ccc(Oc2nnnn2-c2ccc(C(N)=O)cc2)c(OC)c1`, the cytotoxicity is 1%. As to `COc1cccc2sc(Nc3nnc(-c4cccs4)o3)nc12`, the cytotoxicity is 59.6% (active). Consider `COc1ccccc1NC(=O)Nc1ccc2c(c1)OCCO2`, for which the cytotoxicity was -11.4%. `Cc1c(C(=O)OC2CCCC2)[nH]c2c1C(=O)CC(c1ccco1)C2` (centres undefined): the cytotoxicity is 53.7% (active). Then `CC(NCCC(c1ccccc1)c1ccccc1)c1ccccc1` (centres undefined), with 90.2% (active); and `c1ccc(CN2CCN(c3nc4ccccc4n4cnnc34)CC2)cc1`, with 1.8%.

In the case of `CC1=CC(C)(C)N2C(=O)C3(C(C#N)=C(N)Oc4cc(O)ccc43)c3cccc1c32` (centres undefined), the cytotoxicity was 74.3% (active).

For `CCOc1ccc(C(=O)Nc2ccc3c(c2)OCO3)cc1OCC`, the cytotoxicity was -16.6%. For `COc1ccc(CCNC(=O)CC2Nc3cc(C)c(C)cc3NC2=O)cc1OC` (centres undefined), the cytotoxicity was 0%.
